Hits are enriched below; roughly 21% of the tested compounds scored in any of these assays.
SARS PLP yeast – SARS-CoV PLP inhibition in yeast. Potency, µM (highest dose often 32.9 µM), inactives show at the highest dose activity, positive = growth rescue, hits mostly activators. 330,000 tested, 0.19% active. S. cerevisiae expressing SARS-CoV PLpro, growth rescue; also: potency is read from the fitted curve at half-maximal effect; 0% is about no effect; nearly all actives have a fitted effect of over 55% in size
Shiga inhibitor – inhibitors of Shiga toxin in Vero cells. Vero cells, Shiga toxin protein synthesis inhibition reporter. inhibition, % at 38.7 µM. 290,000 tested, 9.2% active. AID 2315; in the data active = inhibition mostly above about 28%, no sharp cut-off; inactive = mostly below about 43%; also: 0% is about no effect
NS1 function inh – influenza NS1 inhibition | AID 2326 | Potency, µM (titrated, usually from 46.1 µM), for the others: top-dose activity, positive = more growth | 270,000 tested, 0.4% active; also: potency is read from the fitted curve at half-maximal effect; actives are rising curves; nearly all actives have a fitted effect of over 50% in size
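S. cerevisiae expressing influenza A NS1, grown in glucose, washed, then diluted 1:100 into pH 6.0 -URA galactose medium with 23 nl compound. Growth recovery read as OD600; NS1-free strain serves as control.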
Pf growth 48h – P. falciparum growth inhibition at 48 hours (one generation); P. falciparum luciferase growth in erythrocytes, 48 h; Potency, µM (doses to about 28.7 µM), for inactives: at the top dose activity change, negative = inhibition, usual class: inhibitors; 310,000 tested, 5.9% active; AID 504832; active = well fitted inhibition curve with a large enough effect; inconclusive = small, poorly fitted or top-dose-only effect, or another doubt; inactive = no such curve, though single readings can be large or run the other way; also: potency is read from the fitted curve at half-maximal effect; % is scaled to controls: 0 for no effect and ±100 for the full control effect
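Luminescence readout; reporter = integrated firefly luciferase in P. falciparum. RBC culture at 2% hematocrit, 0.1% parasitemia final, 37 C/5% CO2; decreased signal taken as growth inhibition.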
Pf growth 96h – P. falciparum growth inhibition at 96 hour, primary screen for plastid delayed-death inhibitors; P. falciparum luciferase reporter growth, 96 h; Potency, µM (highest dose often 28.7 µM), without a hit: at the top dose activity change, negative = inhibition, hits mostly inhibitors; 320,000 tested, 6.9% active; active = well fitted inhibition curve with a large enough effect; inconclusive = small, poorly fitted or top-dose-only effect, or another doubt; inactive = no such curve, though single readings can be large or run the other way; also: potency is read from the fitted curve at half-maximal effect; % is scaled to controls: 0 for no effect and ±100 for the full control effect
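Erythrocytes infected with luciferase-expressing P. falciparum were dispensed at 2% hematocrit and 0.05% parasitemia (final), then incubated with compounds 96 hours at 37 C in 5% CO2. Luminescence after detection reagent addition reported growth.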
Cycloheximide cs – counter-screen hit for Shiga toxin inhibitors, cycloheximide | cell reporter, cycloheximide protein synthesis inhibition counterscreen | max response, % | 300,000 tested, 12% active | AID 2314; in the data active = max response mostly above about 13%, no sharp cut-off; inactive = mostly below about 14%; also: read at 38.3 µM for the half of the compounds with a filed dose; 0% is about no effect
* hit, by the source's call; i = inactive; ? = inconclusive; / = no result shown. Unless noted, calls follow the shape of the full dose curve.

SMILES | SARS PLP yeast | Shiga inhibitor | NS1 function inh | Pf growth 48h | Pf growth 96h | Cycloheximide cs
CCOC(=O)C1=C(C)NC2=C(C(=O)CC(c3ccc(OC)c(OC)c3)C2)C1c1ccc(C)o1 (stereo not drawn) | -6% | -17 | 3% | 1.2µM* | ? | -1
CC(C)C(=O)c1cc2c(cc1NC(=O)c1cccs1)OCCO2 | 1% | 2 | 3% | ? | ? | 1
[O-]/C(=C(\C(=S)Nc1cccc2ccccc12)[n+]1ccccc1)c1ccc2c(c1)OCCO2 | 4% | 39 | 16% | / | 5.9µM* | 22*
CC(=O)c1cccc(NC(=O)NCCc2c[nH]c3ccccc23)c1 | 2% | 26 | 3% | 2% | -3% | 12*
COc1cc(OC)cc(C2=NCCN2)c1 | 0% | -21 | -1% | 4% | 5% | -2
Cc1ccc(OCC(=O)N2CCc3ccccc3C2)c([N+](=O)[O-])n1 | -3% | -5 | / | -2% | 15% | -1
COc1ccc(NC(=O)c2ccc(NC(=O)CSc3nc(N)cc(=O)[nH]3)cc2)cc1 | -3% | / | / | -12% | 14% | /
C#CCNC(=O)C1=C[C@H](c2ccccc2)[C@@H](CCCO)[C@H](OCC)O1 | 1% | -12 | 3% | -25% | -1% | -2
COc1ccc(C)cc1NC(=O)CCN1CC(C)OC(C)C1 (stereo not drawn) | 1% | -8 | / | ? | 24% | -3
CCc1cc2cc(C(=O)Nc3ccc(F)cc3)sc2s1 | 3% | 76* | -1% | -2% | 0.41µM* | 30*
COc1cccc(C(=O)NC2CC3CCCC(C2)N3Cc2ccc(C)cc2)c1 (stereo not drawn) | -1% | -11 | 7% | ? | ? | -1
N#Cc1ccccc1OCC(=O)Nc1ccc2c(c1)OCCCO2 | -17% | 77* | -1% | 42% | 0% | 50*
CC(OC(=O)C1CC(=O)N(Cc2ccccc2)C1)C(=O)Nc1cccc(C#N)c1 (stereo not drawn) | 3% | -3 | 21% | 0% | 6.6µM* | 8
O=C(O)c1ccc(N2CCCCC2)cc1O | 0% | 19 | 6% | 3% | 21% | 3
O=S(=O)(O)c1cccc2cccnc12 | / | -4 | / | / | / | 11
Cc1ccc(C)c(NC(=O)CNC(=O)N2CC(=O)Nc3ccccc32)c1 | 0% | 14 | 4% | 32% | 40% | -3
CCOc1ccc(NC(=O)c2ccncc2)cc1 | 0% | 5 | -2% | 46% | ? | 17*
Cc1ccc(NC(=O)Nc2ccc3c(c2)nc(C)n3C)cc1C | 0% | 108* | 0% | 127% | ? | 45*
O=C(CN(C(=O)CNC(=O)c1ccco1)c1cccc(F)c1)NC1CCCCC1 | -1% | 2 | 1% | 19% | ? | -8
Cc1ccc(NC(=O)CCSc2nnc(C)o2)cc1 | 0% | 3 | -7% | 0% | -4% | 6
COc1ccc(N2C(=O)CC(c3ccc(OC(C)C)cc3)C2=O)cc1 (stereo not drawn) | -1% | -5 | 3% | / | 7.4µM* | -4
CCCc1nc2ccccc2c(C(=O)OCC(=O)Nc2cccc(S(=O)(=O)N3CCOCC3)c2)c1CC | 10% | -3 | 30% | ? | 7.4µM* | -2
CCOC(=O)N1C2=NC(C(=O)OC)=C(C(=O)OC)[C@@H]3N(C)c4ccccc4[C@]23C[C@H]1C(=O)OC | -4% | -1 | 11% | 56% | -11% | 23*
COC(=O)c1cn(CC(=O)Nc2ccccc2C)c2ccccc12 | -3% | / | -2% | 14% | ? | -1
CCCCCCn1nc(C(=O)OCC(=O)c2c(N)n(C)c(=O)n(C)c2=O)c2ccccc2c1=O | 0% | -6 | / | 12µM* | 13µM* | 4
Cn1c(=O)c2c([nH]c(OCc3ccc(Cl)cc3Cl)[n+]2Cc2ccc(F)cc2)n(C)c1=O | 2% | 2 | 6% | ? | ? | -1
COc1ccc(-c2noc(C3CCCN(C(=O)c4ccccc4C)C3)n2)cc1 (stereo not drawn) | -5% | 10 | -28% | ? | ? | 1
CC[C@]1(c2ccccc2C)ON(c2ccccc2C(F)(F)F)C1=O | -7% | / | / | 2.6µM* | ? | /
O=C(CSc1nnc(-c2ccccn2)o1)Nc1cccc(Cl)c1 | 0% | 31 | 9% | 231% | 85% | 13
COC(=O)c1ccc2nc(C)cc(Nc3ccc(N(C)C)cc3)c2c1 | 6% | -13 | 26% | 1.7µM* | ? | -3

Source: PubChem (National Center for Advancing Translational Sciences (NCATS))
